Test results published in PubChem BioAssay (NCATS).
Inconclusive results are not listed. Values without a mark were called inactive. The source made the active and inactive calls. Calls follow the shape of the dose curve; as a rule, active = well fitted cell-killing curve with a large enough effect; inconclusive = small, poorly fitted or top-dose-only effect, or effect the other way; inactive = no such curve, though single readings can be large or run the other way.

Columns and labels:
[1] = Quantitative High-Throughput drug screen in 47 multiple myeloma cell lines against the NCATS MIPE library collection: MM1R_ATCC cell viability assay (AID 1918981); also: nearly all actives have a fitted effect of over 35% in size
Method in brief: (§1)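 500 cells/well per myeloma line exposed to pinned MIPE 4.0 compounds for 48 h at 37 °C, 5% CO2. Viability read as ATP by CellTiter-Glo luminescence, normalised to DMSO-only (100%) and media-only (0%) wells.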

[2] = Quantitative High-Throughput drug screen in 47 multiple myeloma cell lines against the NCATS MIPE library collection: KMS28PE_JCRB cell viability assay (AID 1918983); also: nearly all actives have a fitted effect of over 35% in size
Method in brief: as §1

[3] = Quantitative High-Throughput drug screen in 47 multiple myeloma cell lines against the NCATS MIPE library collection: OPM1_PLB cell viability assay (AID 1918989); also: nearly all actives have a fitted effect of over 40% in size
Method in brief: as §1

[4] = Quantitative High-Throughput drug screen in 47 multiple myeloma cell lines against the NCATS MIPE library collection: XG6_PLB cell viability assay (AID 1919865); also: nearly all actives have a fitted effect of over 40% in size
Method in brief: as §1

[5] = Quantitative High-Throughput drug screen in 47 multiple myeloma cell lines against the NCATS MIPE library collection: XG1_PLB cell viability assay (AID 1919866); also: nearly all actives have a fitted effect of over 35% in size
Method in brief: as §1

[6] = Quantitative High-Throughput drug screen in 47 multiple myeloma cell lines against the NCATS MIPE library collection: VP6_DJ cell viability assay (AID 1919867); also: nearly all actives have a fitted effect of over 40% in size
Method in brief: as §1

[7] = Quantitative High-Throughput drug screen in 47 multiple myeloma cell lines against the NCATS MIPE library collection: PE2_PLB cell viability assay (AID 1919869); also: nearly all actives have a fitted effect of over 35% in size
Method in brief: as §1

[8] = Quantitative High-Throughput drug screen in 47 multiple myeloma cell lines against the NCATS MIPE library collection: PCM6_Riken cell viability assay (AID 1919870); also: nearly all actives have a fitted effect of over 30% in size
Method in brief: as §1

[9] = Quantitative High-Throughput drug screen in 47 multiple myeloma cell lines against the NCATS MIPE library collection: RPMI8226_ATCC cell viability assay (AID 1919871); also: nearly all actives have a fitted effect of over 30% in size
Method in brief: as §1

[10] = Quantitative High-Throughput drug screen in 47 multiple myeloma cell lines against the NCATS MIPE library collection: OPM2_DSMZ cell viability assay (AID 1919872); also: nearly all actives have a fitted effect of over 30% in size
Method in brief: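 Myeloma cell lines, 500 cells per well, exposed to MIPE 4.0 library compounds for 48 h at 37C, 5% CO2. Viability from ATP by CellTiter-Glo luminescence; normalised to DMSO (100%) and media-only (0%) wells.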

[11] = Quantitative High-Throughput drug screen in 47 multiple myeloma cell lines against the NCATS MIPE library collection: KMS11_JCRBsus cell viability assay (AID 1919873); also: nearly all actives have a fitted effect of over 50% in size
Method in brief: as §1

[12] = Quantitative High-Throughput drug screen in 47 multiple myeloma cell lines against the NCATS MIPE library collection: KMS28BM_JCRB cell viability assay (AID 1919874); also: nearly all actives have a fitted effect of over 35% in size
Method in brief: as §1

[13] = Quantitative High-Throughput drug screen in 47 multiple myeloma cell lines against the NCATS MIPE library collection: L363_DSMZ cell viability assay (AID 1918984); conditions: L363 myeloma viability, CellTiter-Glo ATP luminescence, 48 h; viability (% of control): at 45.8 µM (top of the series); also: nearly all actives have a fitted effect of over 40% in size
Method in brief: as §1

[14] = Quantitative High-Throughput drug screen in 47 multiple myeloma cell lines against the NCATS MIPE library collection: OCIMY7_PLB cell viability assay (AID 1918987); conditions: OCI-MY7 myeloma viability, CellTiter-Glo ATP, 48 h; viability (% of DMSO): at 45.8 µM (top of the series); also: nearly all actives have a fitted effect of over 65% in size
Method in brief: as §1

[15] = Quantitative High-Throughput drug screen in 47 multiple myeloma cell lines against the NCATS MIPE library collection: OCIMY5_PLB cell viability assay (AID 1918988); also: nearly all actives have a fitted effect of over 65% in size
Method in brief: as §1

[16] = Quantitative High-Throughput drug screen in 47 multiple myeloma cell lines against the NCATS MIPE library collection: UTMC2_PLB cell viability assay (AID 1919868); conditions: CellTiter-Glo ATP luminescence, 48 h; viability (% of DMSO control): at 45.8 µM (top of the series); also: nearly all actives have a fitted effect of over 55% in size
Method in brief: as §1

[17] = Quantitative High-Throughput drug screen in 47 multiple myeloma cell lines against the NCATS MIPE library collection: KMS34_JCRB cell viability assay (AID 1918985); also: nearly all actives have a fitted effect of over 40% in size
Method in brief: as §1

[18] = Quantitative High-Throughput drug screen in 47 multiple myeloma cell lines against the NCATS MIPE library collection: SKMM1_PLB cell viability assay (AID 1919863); conditions: SKMM1 myeloma viability, CellTiter-Glo ATP, 48 h; viability: stronger effect = lower value; also: nearly all actives have a fitted effect of over 35% in size
Method in brief: as §1

[19] = Quantitative High-Throughput drug screen in 47 multiple myeloma cell lines against the NCATS MIPE library collection: U266_ATCC cell viability assay (AID 1919864); also: nearly all actives have a fitted effect of over 35% in size
Method in brief: as §1
Potency is read from the fitted curve at half-maximal effect.

| Structure (SMILES) | Potency [1] | Potency [2] | Potency [3] | Potency [4] | Potency [5] | Potency [6] | Potency [7] | Potency [8] | Potency [9] | Potency [10] | Potency [11] | Potency [12] | Potency [13] | Potency [14] | Potency [15] | Potency [16] | Potency [17] | Potency [18] | Potency [19] | viability [18] [%] |
| --- | --- | --- | --- | --- | --- | --- | --- | --- | --- | --- | --- | --- | --- | --- | --- | --- | --- | --- | --- | --- |
| C[C@H]1O[C@@H](n2cc(F)c(=O)[nH]c2=O)[C@H](O)[C@H]1O | 14.8 µM (active) | inactive | 11.8 µM (active) | inactive | 8.33 µM (active) | 0.59 µM (active) | 1.87 µM (active) | 8.33 µM (active) | 9.35 µM (active) | inactive | 7.43 µM (active) | inactive |  |  |  |  |  |  |  |  |
| CC(C)Oc1cc(Nc2nc(N[C@@H](C)c3ccc(F)cn3)ncc2Cl)[nH]n1 | 26.4 µM (active) |  | 3.72 µM (active) | 7.43 µM (active) | 14.8 µM (active) | 7.43 µM (active) | 6.62 µM (active) | 7.43 µM (active) | inactive |  |  |  | 23.5 µM (active) | 4.18 µM (active) | 26.4 µM (active) | 8.33 µM (active) |  |  |  |  |
| CSc1cccc(Nc2ncc3cc(-c4c(Cl)cccc4Cl)c(=O)n(C)c3n2)c1 | 2.35 µM (active) |  |  | 0.118 µM (active) |  | 0.118 µM (active) |  |  | 2.35 µM (active) | 1.32 µM (active) | 0.187 µM (active) |  |  | 0.0935 µM (active) | 0.296 µM (active) |  | 1.48 µM (active) | 1.87 µM (active) |  |  |
| COc1cc([C@@H]2c3cc4c(cc3[C@@H](O[C@@H]3O[C@@H]5CO[C@@H](C)O[C@@H]5[C@H](O)[C@@H]3O)[C@H]3COC(=O)[C@H]23)OCO4)cc(OC)c1O | 0.372 µM (active) |  | 14.8 µM (active) |  |  |  | 1.18 µM (active) |  |  |  |  |  |  |  | 14.8 µM (active) |  | 4.18 µM (active) |  |  |  |
| COc1cc(Cl)cn2c(-c3cccc(NC4CNC4)n3)cnc12 | 16.6 µM (active) | 20.9 µM (active) |  | 2.96 µM (active) | 11.8 µM (active) | 14.8 µM (active) |  | 14.8 µM (active) | inactive | inactive |  |  |  | 9.35 µM (active) | 13.2 µM (active) | 20.9 µM (active) |  | 9.35 µM (active) |  |  |
| COc1ccc(CCC(=O)Nc2nc3ccc(Cl)cc3s2)cc1OC | inactive | inactive |  | 23.5 µM (active) | 16.6 µM (active) |  | 23.5 µM (active) |  |  | inactive | 11.8 µM (active) |  |  |  |  |  |  |  | 16.6 µM (active) |  |
| Cc1nn(Cc2ccccc2Cl)c(C)c1CN(C)CC(O)COc1ccc(Cl)cc1 (configuration not stated) | 20.9 µM (active) | 4.69 µM (active) | 20.9 µM (active) | 20.9 µM (active) | 20.9 µM (active) | 20.9 µM (active) |  | 18.7 µM (active) | 20.9 µM (active) | inactive | 23.5 µM (active) | 33.2 µM (active) |  |  | 10.5 µM (active) | 20.9 µM (active) |  | 3.32 µM (active) | 18.7 µM (active) |  |
| Cc1ccc(NC(=O)c2cccc(N(C)C)c2)cc1NC(=O)c1ccc(O)cc1 | 4.18 µM (active) |  |  |  | 0.0469 µM (active) | 0.469 µM (active) | 18.7 µM (active) | 0.418 µM (active) | inactive |  | 4.18 µM (active) | 5.26 µM (active) | inactive | 0.059 µM (active) | 1.32 µM (active) | 0.332 µM (active) |  |  |  |  |
| Cc1ccc2c(c1)c1c(n2CCc2ccc(C)nc2)CCN(C)C1 | inactive | inactive |  | 16.6 µM (active) |  |  | inactive | inactive |  |  | inactive | inactive |  |  |  |  |  |  | inactive |  |
| CN(C)CCOc1ccc(C(=C(CCCl)c2ccccc2)c2ccccc2)cc1 | 23.5 µM (active) | 26.4 µM (active) | 7.43 µM (active) |  | 2.96 µM (active) | inactive |  |  | 26.4 µM (active) | inactive | inactive |  |  | 5.9 µM (active) | 26.4 µM (active) | inactive |  | 23.5 µM (active) |  |  |
| CCNC(=O)Nc1ccc(Oc2ncnc(N)c2C=NOC)cc1Cl | inactive |  |  | 4.18 µM (active) |  | 3.72 µM (active) |  |  | 18.7 µM (active) |  | 9.35 µM (active) |  |  | 2.64 µM (active) | 14.8 µM (active) |  |  | 11.8 µM (active) |  |  |
| CN(C)CCOc1cc(-c2cn[nH]c2)ccc1NC(=O)C1COc2ccccc2O1 (configuration not stated) | 13.2 µM (active) | 13.2 µM (active) |  |  | 2.35 µM (active) |  | 16.6 µM (active) | 4.69 µM (active) | inactive |  |  | 5.9 µM (active) |  |  |  | 6.62 µM (active) | 9.35 µM (active) |  |  | 131 |
| c1ccc(-c2oc3ncnc(NC[C@@H]4CCCO4)c3c2-c2ccccc2)cc1 | 23.5 µM (active) | 26.4 µM (active) | 13.2 µM (active) | 10.5 µM (active) |  |  | 16.6 µM (active) |  | 23.5 µM (active) |  | 16.6 µM (active) |  |  |  | 14.8 µM (active) |  |  |  | 16.6 µM (active) |  |
| O[C@@H](COc1cccc2ncccc12)CN1CCN(C2c3ccccc3[C@@H]3[C@H](c4ccccc42)C3(F)F)CC1 (some centres not stated) | 18.7 µM (active) | 23.5 µM (active) | 23.5 µM (active) | 7.43 µM (active) | 7.43 µM (active) |  | 16.6 µM (active) | 10.5 µM (active) | 20.9 µM (active) | inactive | 4.18 µM (active) |  |  | 7.43 µM (active) | 18.7 µM (active) |  |  | 23.5 µM (active) | 8.33 µM (active) |  |
